HP1b chromo inh = HTS for Inhibitors of HP1-beta Chromodomain Interactions with Methylated Histone Tails; Chromobox protein homolog 1 (Homo sapiens), P83916; AlphaScreen HP1-beta / biotin-H3K9me3 peptide binding; Potency, µM (titrated, usually from 114 µM), without a hit: top-dose activity change, negative = inhibition, most hits filed as inhibitors; actives 0.56% (n = 390,000); also: nearly all actives have a fitted effect of over 70% in size
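AlphaScreen: HP1-beta (50 nM) preformed 30 min with biotin-H3(1-18)K9me3 peptide (50 nM) in PBS pH 7.4, 0.01% Tween-20. Compound added for 30 min at RT, then streptavidin donor/nickel chelate acceptor beads (10 ug/mL) for 30 min.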
Sfp PPTase inh = qHTS Assay for Inhibitors of Bacillus subtilis Sfp phosphopantetheinyl transferase (PPTase); AID 1490, 2009; 4'-phosphopantetheinyl transferase ffp (Bacillus subtilis), Q9F4F7; actives 3.5% (n = 310,000); Potency, µM, for inactives: largest response in the series, negative = inhibition, hits mostly inhibitors; Biochemical Sfp PPTase activity, qHTS;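 also: the enzyme is Sfp with the accession as filed and its product quenches rhodamine fluorescence; 0% = enzyme reaction without inhibitor and -100% = no enzyme wells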
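Reaction rates are the 30-min fluorescence difference (ex 525, em 598 nm) in wells containing 15 nM Sfp, 5 uM rhodamine-CoA and 12.5 uM BHQ-2-YbbR at pH 7.6 with 10 mM MgCl2.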
G9a inh = qHTS Assay for Inhibitors of Histone Lysine Methyltransferase G9a; Potency, µM (doses to about 102 µM), inactives show at the highest dose activity, negative = inhibition, hits mostly inhibitors; Histone-lysine N-methyltransferase EHMT2 (Homo sapiens), Q96KQ7; G9a H3K9 monomethylation, AlphaScreen, 2 h; actives 8.8% (n = 350,000); also: % is scaled to controls: 0 for no effect and ±100 for the full control effect; nearly all actives have a fitted effect of over 75% in size
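G9a (20 nM) preincubated 15 min RT with compounds, then 500 nM biotinylated H3K9 peptide and 20 uM SAM added; 2 h RT reaction. Monomethyl-H3K9 product detected by AlphaScreen with anti-H3K9me1 antibody, streptavidin donor and anti-rabbit IgG acceptor beads.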
BAZ2B block = qHTS Assay for Inhibitors of BAZ2B; AID 504333, 2011; Potency, µM (series often up to 114 µM), without a hit: top-dose activity change, negative = inhibition, usual class: inhibitors; AlphaScreen BAZ2B-H3K14Ac peptide displacement; actives 4.4% (n = 360,000); also: % is scaled to controls: 0 for no effect and ±100 for the full control effect; nearly all actives have a fitted effect of over 60% in size
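BAZ2B (50 nM) with biotin-H3(5-23)K14Ac peptide (50 nM) in PBS pH 7.4, 0.01% Tween-20, preformed 30 min, then compound 30 min at room temperature; top concentration 110uM. AlphaScreen streptavidin donor/nickel chelate acceptor beads (10 ug/mL final), 20 min dark, signal read.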
TDP1 inh = qHTS Assay for Inhibitors of Tyrosyl-DNA Phosphodiesterase (TDP1); Tyrosyl-DNA phosphodiesterase 1 (Homo sapiens), Q9NUW8; recombinant TDP1, AlphaScreen DNA substrate cleavage; Potency, µM (top dose mostly 130 µM), for the others: at the top dose activity change, negative = inhibition, hits mostly inhibitors; actives 0.28% (n = 350,000); also: % is scaled to controls: 0 for no effect and ±100 for the full control effect; nearly all actives have a fitted effect of over 40% in size
Target sequence (Q9NUW8 whole entry, looked up): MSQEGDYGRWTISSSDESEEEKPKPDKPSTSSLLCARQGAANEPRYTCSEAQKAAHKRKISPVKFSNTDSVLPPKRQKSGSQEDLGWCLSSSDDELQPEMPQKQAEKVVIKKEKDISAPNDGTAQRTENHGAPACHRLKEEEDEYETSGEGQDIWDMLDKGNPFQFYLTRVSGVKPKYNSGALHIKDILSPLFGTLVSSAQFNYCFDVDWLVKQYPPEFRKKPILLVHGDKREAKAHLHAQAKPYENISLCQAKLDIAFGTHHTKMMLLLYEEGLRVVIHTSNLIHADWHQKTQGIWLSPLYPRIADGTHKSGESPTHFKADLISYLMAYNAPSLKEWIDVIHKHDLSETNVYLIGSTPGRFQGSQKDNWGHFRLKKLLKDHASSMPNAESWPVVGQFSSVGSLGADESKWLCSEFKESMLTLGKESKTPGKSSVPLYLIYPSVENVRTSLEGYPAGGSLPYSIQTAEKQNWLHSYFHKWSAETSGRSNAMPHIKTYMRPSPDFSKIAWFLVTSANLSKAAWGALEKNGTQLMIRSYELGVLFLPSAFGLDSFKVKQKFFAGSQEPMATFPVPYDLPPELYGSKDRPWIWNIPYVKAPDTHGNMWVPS
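E. coli-derived human Tdp1, 1 nM final. Cpd preinc 15 min RT; substrate 15 nM final, 5 min RT; AS bead mix 10 ug/ml final, 10 min RT. Signal loss = tyrosine-FITC cleavage. No-enzyme wells = max signal.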
JMJD2A Tudor = qHTS Assay for Inhibitors of JMJD2A-Tudor Domain. Potency, µM (top dose mostly 114 µM), for inactives: at the highest dose activity change, negative = inhibition, hits mostly inhibitors. Lysine-specific demethylase 4A (Homo sapiens), O75164. actives 4.4% (n = 390,000). AlphaScreen JMJD2A-Tudor / H3K4me3 peptide binding; also: % is scaled to controls: 0 for no effect and ±100 for the full control effect; nearly all actives have a fitted effect of over 50% in size
An asterisk follows results filed as active; u = inconclusive; x = no result shown; ! = not active in a repeat; [ ] = remark or other dose. Hits are enriched below; roughly 12% of the tested compounds scored in any of these assays. Calls follow the shape of the dose curve; as a rule, active = well fitted curve in the direction sought with a large enough effect; inconclusive = small, poorly fitted or top-dose-only effect, or another doubt; inactive = no such curve, though single readings can be large; an effect the other way counts as inactive or inconclusive. Potency is read from the fitted curve at half-maximal effect.

SMILES | HP1b chromo inh | Sfp PPTase inh | G9a inh | BAZ2B block | TDP1 inh | JMJD2A Tudor
S=c1[nH]nc(Cc2cccs2)n1-c1cccc2ccccc12 | 7% | u | 1.8µM* | -33% | 8% | 40µM*
CC1CC(C)(C)NC(=S)N1CCC(=O)NCc1ccc(F)cc1 (stereo not given) | 20% | 10% | 40µM* | -3% | 1% | -7%
c1ccc(-c2nnc(OCC3CCCO3)c3ccccc23)cc1 (stereo not given) | 41% | 12% | 4% | -9% | 0% | -10%
COc1ccc(-c2csc(NC(C)=O)n2)cc1OC | -18% | 50µM* | -14%[59 µM] | -13% | 7% | 56µM*
O=C(CC(=O)Nc1ccccn1)Nc1ccccn1 | 23% | 14% | 27% | 2% | 0% | -20%
CCOC(=O)c1ccc(NC(=O)c2ccc(-c3cccc(Cl)c3C)o2)cc1 | 15% | x | 2%[59 µM] | -10% | 1%[12.3 µM] | -21%
COc1ccc(OCC(=O)NC(Cc2c[nH]c3ccccc23)C(=O)O)cc1 (stereo not given) | 24% | x | -35%[59 µM] | 5% | x | 5%
CCOC(=O)c1c(C)[nH]c(C)c1C(=O)COC(=O)/C=C/c1cccc(Cl)c1 | u | 5% | -18%[59 µM] | u | 3% | u
O=C(NC1CCCC1)C(c1cccs1)N(CC1CCCO1)C(=O)Cc1cccs1 (stereo not given) | 43% | -8% | 45µM* | 7% | 0% | -3%
COc1cc(/C=C/C(=O)C2C(=O)C=C(C)OC2=O)cc(OC)c1O (stereo not given) | -2% | -26% | 50µM* | 56µM* | 4% | -31%
O=C1/C(=C/c2ccccn2)SC(=S)N1N1CCOCC1 | 17% | u | 56µM* | u | 3% | -8%[57.1 µM]
Cc1ccc2c(c1)cc(C(=O)NCc1ccccc1C)n2C | 17% | x | 7%[59 µM] | 0% | 3% | -5%
O=C(COC(=O)C1CCN(S(=O)(=O)c2cccs2)CC1)c1ccc2c(c1)OCCO2 | 21% | -1% | 18% | 25% | 6% | 3%
CCN1/C(=C\C=C(C(C)=O)C(C)=O)Sc2ccccc21 | -5% | -2% | 50µM* | u | 4% | -30%
O=C(OCc1cc(=O)n2c(n1)sc1ccccc12)c1ccc(O)cc1O | 29% | 5% | u | -37% | x | -20%
Brc1cccc(OCCCCn2cncn2)c1 | u | u | 25µM* | 50µM* | 7% | 25µM*
N#CCC(=O)NN | x | 8% | 17%[12.7 µM] | x | 3% | x
CCOc1cc(OCC)cc(C(=O)Nc2cccc(C(C)=O)c2)c1 | 20% | -7% | -48%[59 µM] | 0% | 4% | -17%
CCCCn1c(N)c(N(CCC(C)C)C(=O)C2=NN(c3cc(C)ccc3C)C(=O)CC2)c(=O)[nH]c1=O | 55% | x | 40µM* | 12% | -11% | -1%
COc1ccc(-c2sc3ccc(N4CCOCC4)cc3c2C#CC(C)(C)O)cc1 | 27% | x | -2%[0.501 µM] | 50µM* | 1% | u
O=C(O)CCC(=O)OCCN(Cc1ccc(Oc2ccc([N+](=O)[O-])cc2)cc1)C(=O)C(Cl)Cl | 24% | x | x | x | x | -12%
CCc1ccc(NC(=O)N(CCN2CCOCC2)Cc2ccc3c(c2)CCCN3CC)cc1 | 28µM* | u | 32µM* | u | -4% | 22µM*
CCN1CCN(C(=O)c2ccc3c(c2)c(C)c(C)n3Cc2ccccc2)CC1 | u | 3% | 35µM* | u | 8% | u
COc1cc(NS(=O)(=O)c2ccc(C)cc2C)cc(OC)c1OC | 29% | -3% | 79µM* | u | 0% | -6%

Source: PubChem BioAssay
